Assay outcomes as filed in PubChem.
The list is not random: actives were taken first. Their share in the collection is about 3.9%.
TROY signal inh: inhibitors of TROY-driven NF-kB signaling, primary screen, Q293 LMP1-TROYcd cells, NF-kB luciferase, uHTS; inhibition, % at 10 µM; 0.98% of 360,000 active; Q293 LMP1-TROYcd NF-kB luciferase reporter, 4 h;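 active means compounds whose plate-normalised and pattern-corrected inhibition of the luciferase reporter signal at the single screening dose is 50% or more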
HSP90 inh: HSP90 inhibitors, primary screen, cell lysate, luminescence. Rabbit reticulocyte lysate, luciferase refolding luminescence, 3 h. inhibition, % at 5.6 µM. 0.91% of 290,000 active. AID 1789, 2009;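 active means inhibition above the screen-wide mean plus 3 SD, computed separately per campaign, cut at about 16% in these data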;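 further: 0% = DMSO wells and 100% = 60 µM geldanamycin wells; inhibitors lower the luminescence because luciferase stays unfolded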
TWEAK Fn14 block: inhibitors of TWEAK-Fn14 signaling, primary screen, luciferase reporter cells, uHTS. TWEAK-stimulated Fn14 reporter cells, luciferase luminescence, 8 h. inhibition, % at 10 µM. 2% of 360,000 active. AID 1159606, 2016; in the data active means inhibition above about 50%
aSyn UTR inh: MLPCN primary screen, SNCA 5' untranslated region; inhibition, % (tested at 7.5 µM); 0.82% of 300,000 active; alpha-synuclein 5'UTR reporter, inhibitor activity; in the data active means inhibition above about 60%;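 further: H4 neuroglioblastoma cells stably carrying SNCA 5'UTR luciferase fusion; 0% = DMSO wells and 100% = positive control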
HIF-2a inh: HIF-2a reporter inhibitors, primary screen, luminescence, 786-0 RCC cells | AID 624352, 2012 | 786-0 RCC cells HIF-2a reporter, luciferase luminescence, overnight | 0.72% of 360,000 active | inhibition, % at 18.8 µM;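 active means inhibition of the luminescence signal of 40% or more relative to plate controls, in a single-dose primary screen at 18.75 µM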
TRAIL sens C8: viability loss with TRAIL in NB7+C8 cells, primary screen, TRAIL sensitizer project, cell-based, ATPlite luminescence; 1% of 360,000 active; inhibition (viability loss, TRAIL sensitization), % at 10 µM; AID 624354, 2012;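 active means compounds causing at least 50% loss of cell viability in the single-dose screen, relative to plate controls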
* = called active by the depositor; . = no result shown.

SMILES | TROY signal inh | HSP90 inh | TWEAK Fn14 block | aSyn UTR inh | HIF-2a inh | TRAIL sens C8
O=C(NCc1cccc(Cl)c1)c1cc(COc2ccc3ncccc3c2)on1 | 53.2* | 5.5 | 60.9* | 6.1 | -4.2 | 30.8
Cc1ccc(C(=O)/C=C/c2ccc3c(c2)OCCO3)c(O)c1 | 27.4 | -0.1 | 13.0 | -181.1 | -76.4 | 13.2
O=C1c2ccccc2C(=O)C1c1ccncc1 | -28.5 | 14.7 | 29.1 | . | -60.2 | 56.6*
Cc1noc(C)c1NC(=O)N(C)C[C@@H]1OCc2cnnn2CCCC(=O)N([C@@H](C)CO)C[C@@H]1C | -2.7 | . | -3.9 | . | 9.1 | 1.8
O=c1[nH]c(-c2ccccn2)cc2ccccc12 | 36.0 | -0.7 | 78.9* | -117.7 | -207.9 | 8.5
Cc1ccc(NC(=O)CN2CCCC2c2cccn2C)c(Br)c1 (configuration not stated) | 27.3 | . | 38.2 | . | -233.0 | 11.4
CCC(=O)c1ccc(OCC(=O)OCC(=O)N2CCCc3ccccc32)cc1 | 0.8 | . | -2.1 | 11.2 | 7.3 | 88.0*
Cc1ccc(NS(=O)(=O)c2cc([N+](=O)[O-])ccc2NNC(=S)Nc2cccc(Cl)c2)c(C)c1 | 62.0* | 3.1 | 40.3 | -6.6 | -11.4 | -0.4
Cc1ccsc1CN(C)c1ncnc2ccc(-c3ccoc3)cc12 | 29.6 | . | 68.3* | . | 1.9 | -8.5
CNC(=O)CC1C(=O)N(c2ccc(OC)cc2)C(=S)N1NC(=O)c1cccc(F)c1 (configuration not stated) | 84.2* | 1.7 | -6.6 | 12.1 | 2.4 | -12.6
COc1cccc(CN2C(=O)C(C)N(C(=O)c3c(F)cccc3F)c3ccccc32)c1 (configuration not stated) | 38.0 | 10.1 | 74.5* | -3.2 | 17.6 | 19.9
O=[N+]([O-])c1ccccc1CCc1cnc(Cl)s1 | 51.5* | 1.3 | 58.4* | -12.8 | -36.4 | -3.2
Nc1nc(Nc2ccc(Cl)cc2)nc2ccccc12 | 13.9 | 16.1* | 80.0* | 7.6 | -75.5 | 76.0*
COC(=O)[C@@]12C[C@@H](CC(=O)NCc3cccc4ccccc34)C(=O)N(Cc3ccco3)C1=CCC(C)(C)C2 | . | . | . | . | -2.6 | 5.7
CCCCc1nnc(NC(=O)CC(=O)Nc2ccccc2C(=O)O)s1 | . | -1.1 | 39.0 | 26.1 | 22.9 | -23.6
COc1ccc(CC2=C(O)c3ccccc3C(=O)C2=O)cc1 | 17.4 | -0.2 | 33.1 | 9.2 | 4.5 | -2.6
CNS(=O)(=O)c1cc2c3c(cccc3c1)C(=O)NC2=O | 17.3 | 0.0 | -8.6 | 71.1* | 20.5 | -8.6
Cc1nn(-c2ccccc2)c(C)c1/C=N/NC(=O)c1cc(-c2cccc3ccccc23)n[nH]1 | -5.0 | 2.0 | 14.5 | -2.2 | -20.0 | -26.8
C=CCOC(=O)C1=C(C)NC(SCC)=C(C#N)C1c1ccc(Cl)cc1 (configuration not stated) | 18.8 | -3.4 | 35.4 | 67.0* | 29.6 | 20.8
Nc1cccc(-c2nc3ccccc3[nH]2)c1 | -36.2 | 4.9 | 1.6 | -170.3 | -239.3 | 17.9
CCCCN(C)S(=O)(=O)c1ccc(C(=O)Nc2nnc(-c3cccs3)o2)cc1 | . | -5.4 | . | 80.9* | . | .
O=C(O)c1ccccc1C(=O)Nc1ccc(Oc2cccc3ccccc23)cc1 | 71.0* | 0.0 | 87.8* | 94.4* | 78.3* | -0.4
Cc1ccc(C(=O)Nc2ncc3c(Cl)cccc3n2)cc1 | 39.0 | 1.8 | 82.2* | 64.5* | -5.1 | 82.6*
COCc1cn(-c2nc3ccccc3s2)nn1 | -61.9 | . | -0.8 | . | -211.0 | -13.2
O=C1c2ccccc2C(c2nc3ccccc3[nH]2)N1c1ccccn1 (configuration not stated) | -6.1 | . | 6.4 | . | 10.1 | -0.6
SMILES | TROY signal inh | HSP90 inh | TWEAK Fn14 block | aSyn UTR inh | HIF-2a inh | TRAIL sens C8
Cc1ccc(C(=O)NNc2cc(N3CCCC3)nc(N3CCCC3)n2)cc1 | . | 1.4 | . | 73.7* | . | .
COc1ccc(S(=O)(=O)N[C@H]2CC[C@H](CCNC(=O)c3ccccc3F)O[C@@H]2CO)cc1 | . | . | . | . | 4.2 | 5.1
COc1cccc(-c2cnc3c(NC(C)=O)cc(-c4cccc(C(=O)NCCN(C)C)c4)cn23)c1 | -27.3 | . | -32.6 | . | -21.8 | -8.0
Cc1ccnc(NC(=O)c2oc3ccccc3c2C)c1 | 1.5 | . | 50.7* | -10.0 | -70.6 | 65.7*
COc1cc(Cl)c(CNC[C@H]2O[C@@H](n3cnc4c(=O)[nH]c(N)nc43)[C@H](O)[C@@H]2O)c(Cl)c1O | -1.7 | . | -10.9 | . | -0.1 | -11.6
CCOC(=O)C(=O)NC1CC=CCC1c1ccc2c(c1)OCO2 (configuration not stated) | -2.9 | . | 2.4 | . | -0.3 | -5.5
Cc1cc(/C=N/Nc2ccc([N+](=O)[O-])cn2)c(C)n1-c1ccccc1 | 8.3 | 16.3* | -9.2 | -136.6 | -43.0 | -6.7
Cc1c(C(=O)Nc2ccc(F)cc2)oc2ccc(S(=O)(=O)N3CC(C)CC(C)C3)cc12 (configuration not stated) | 28.5 | 1.5 | 54.0* | -10.7 | 21.0 | 22.6
COc1ccc(OC)c(C2C(C(=O)N(C)C)=C(C)Nc3nc4ccccc4n32)c1 (configuration not stated) | 5.8 | 2.8 | -7.4 | 1.5 | 1.9 | -10.1
COc1ccc(NC(=O)c2cccc(S(=O)(=O)Nc3ccc(Br)cc3)c2)cn1 | 45.2 | 5.1 | 64.1* | 24.6 | 21.6 | 17.7
Nc1c2c(nc3sc4c(c13)CCCC4)-c1ccccc1CC2 | 56.4* | 8.6 | 44.5 | -75.3 | -275.9 | 66.1*
C=CCOc1ccccc1CNc1ccccc1C | 17.9 | 0.3 | 68.8* | -31.4 | -22.8 | -2.5
COc1ccccc1NC(=O)/C(=C\c1cccnc1)NC(=O)c1ccc(C)cc1 | 4.2 | -1.0 | 61.0* | 19.6 | 14.2 | -17.6
CC(C)C[C@H]1CN(CCCC[C@@H]2CNC(=O)C(=O)N2CCc2ccccc2)C(=O)C(=O)N1Cc1ccccc1 | 2.3 | . | 0.8 | . | -4.6 | 21.1
CC(C)Nc1ncnc2c1cnn2-c1ccccc1 | -55.1 | 4.5 | 9.6 | -1.1 | -242.7 | 43.0
CCCOc1ccc(N2C(=O)CC(NCCc3ccc(S(N)(=O)=O)cc3)C2=O)cc1 (configuration not stated) | 8.3 | 2.7 | 4.2 | 18.4 | 5.7 | 3.2
O=C(CSc1ncnc2nc[nH]c12)c1ccc(Cl)cc1 | 15.9 | 10.5 | -2.1 | 14.0 | -97.6 | 74.4*
COc1cc(-c2ccc3oc(-c4cccc(C)c4)c(C#CC4(O)CCCCC4)c3c2)cc(OC)c1OC | 2.9 | . | 0.6 | . | 8.3 | -12.7
CCc1ccc(NC(=O)c2ccc3ncsc3c2)cc1 | . | -5.5 | . | -155.2 | . | .
Cc1cccc(CN2[C@H](COCc3ccccc3)C=CS2(=O)=O)c1 | 11.0 | . | -3.9 | . | 7.9 | 25.4
COc1ccccc1C(CNC(=O)CNC(=O)c1cccc(Cl)c1)N1CCCC1 (configuration not stated) | -20.9 | . | -13.6 | . | 2.6 | -9.8
